Screening results deposited in PubChem BioAssay by The Scripps Research Institute Molecular Screening Center.
The entries come from a sample that favours hits as a whole.
TbREL1 inh: TbREL1 inhibition, primary screen; inhibition, % at 9.66 µM; 89,000 compounds, 0.49% hits; P86926; TbREL1 RNA ligation, FRET fluorescence;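 active = inhibition above the mean inhibition across all screened compounds plus 3 SD, cut at about 11% in these data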;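 also: 0% = plate median of test wells and 100% = NSC42067 control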
Target sequence (P86926 whole entry, looked up): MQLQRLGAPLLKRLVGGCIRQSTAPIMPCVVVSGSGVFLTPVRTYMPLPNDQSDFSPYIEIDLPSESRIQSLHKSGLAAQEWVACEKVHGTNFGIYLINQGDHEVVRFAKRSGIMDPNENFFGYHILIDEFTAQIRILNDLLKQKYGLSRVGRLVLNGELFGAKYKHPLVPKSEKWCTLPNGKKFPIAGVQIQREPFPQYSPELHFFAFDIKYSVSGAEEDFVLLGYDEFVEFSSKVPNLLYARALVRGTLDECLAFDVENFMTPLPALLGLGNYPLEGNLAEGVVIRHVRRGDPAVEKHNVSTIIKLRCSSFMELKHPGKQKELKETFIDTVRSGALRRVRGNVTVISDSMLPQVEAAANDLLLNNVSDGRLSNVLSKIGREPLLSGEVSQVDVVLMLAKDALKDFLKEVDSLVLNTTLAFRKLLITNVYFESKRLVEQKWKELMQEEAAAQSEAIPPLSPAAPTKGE
TbREL1 conf: TbREL1 inhibition, confirmation; 390 compounds, 37% hits; inhibition, % at 9.66 µM; TbREL1 RNA ligation, FRET fluorescence; AID 1117282; shares compounds with TbREL1 inh;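 active = mean inhibition across replicates above a set limit taken from the earlier primary screen, cut at about 11% in these data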;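 also: 0% = REL1 with substrate and DMSO and 100% = REL1 plus control inhibitor NSC42067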
* hit, by the source's call.

SMILES	TbREL1 inh	others
O=C(Cn1nc(-c2ccccc2)ccc1=O)NCCc1ccccc1F	0.7
Cc1ccc(C(C(=O)NC2CCCCC2)N(C(=O)Cc2c[nH]c3ccccc23)c2ccccc2C)o1 (configuration not stated)	-0.5
CCOC(=O)C1CCN(C(=O)C(C)(C)NC(=O)Nc2ccc(OC)c(Cl)c2)CC1	-2.9
CSCCC(NC(=O)COc1ccccc1)C(=O)OCC(=O)c1ccccc1 (configuration not stated)	-3.1
C=CCn1c(CNC(=O)c2ccccc2F)nnc1SCC(=O)NC(C)c1ccccc1 (configuration not stated)	12.3*	TbREL1 conf=4.8
COc1cc(OC)cc(-c2csc(N3CCC(C(N)=O)CC3)n2)c1	6.1
Cc1ccc(-c2cc(C#N)c3n(c2=O)CCC3)cc1	8.0
O=C(Nc1ccc(F)cc1)OCCN1CCCC12CCC(c1ccccc1)CC2 (configuration not stated)	5.1
C#CCN1C(=O)[C@]2(NCCc3c2[nH]c2ccc(OC)cc32)c2ccccc21	-2.6
CC(C)(C)c1ccc(-c2nnc3n2N=C(c2ccc4ccccc4c2)CS3)cc1	4.6
COC(=O)c1cccc(-c2ccc(C(c3c(C)[nH][nH]c3=O)c3c(C)[nH][nH]c3=O)o2)c1	14.5*	TbREL1 conf=8.6
COC(=O)[C@]12C[C@H](CC(=O)N3CCSCC3)C(=O)N(Cc3cccc4ccccc34)C1=C[C@H](C(C)(C)C)O[C@@H]2C	7.6
Cc1ccc(OCCn2c(CCNC(=O)C3CCCCCC3)nc3ccccc32)cc1	8.2
COc1ccc(C[C@H]2CN3C(=NC[C@H]3Cc3ccccc3)N2CCNC(=O)CCC2CCCCC2)cc1	11.5*	TbREL1 conf=18.7*
O=C(C[n+]1cc(-c2ccccc2)n2c1CCC2)c1cccs1	-0.1
CCOc1cc(C=NN2CCN(Cc3ccc(C)cc3)CC2)ccc1O	-2.3
C=CCn1c(CCNC(=O)c2ccccc2F)nnc1SCC(=O)Nc1ccccc1F	1.5
S=c1[nH]nc(-c2n[nH]c3c2CCC3)n1N=Cc1ccc(Br)s1	-4.3
C[C@H]1[C@@H](OC(=O)NCc2ccc(C(F)(F)F)cc2)CC[C@@]23CCCN2C(=O)CCC[C@@H]13	-4.0
COc1ccc2nc(C)cc(Nc3ccccc3O)c2c1	1.6
Cc1ccc(-n2c(SCC(=O)c3ccc(-c4ccccc4)cc3)nnc2-c2ccc(C(C)(C)C)cc2)cc1	-1.1
CCC(=O)Nc1ccc(Cl)cc1C(=O)c1ccc[nH]1	7.8
N#CC1=C(N)n2c(s/c(=C\c3ccco3)c2=O)=C(C#N)C1c1ccco1 (configuration not stated)	27.4*	TbREL1 conf=8.1
Clc1ccc(OCCCNCc2ccccc2)c(Br)c1	1.9
COc1cc2c(cc1OC)C(c1ccc(-c3ccc(Cl)c(Cl)c3)o1)=NCC2	13.6*	TbREL1 conf=24.2*
SMILES	TbREL1 inh	others
Cn1c(SCC(=O)Nc2ccc(C(=O)O)cc2)nnc1-c1ccccn1	-0.2
COC(=O)[C@@]12CCCCC3=C1N(CCC3)C(=O)[C@H]2CC(=O)NCC12CC3CC(CC(C3)C1)C2	0.1
COC(=O)C1=C(C)N(Cc2ccc(C(F)(F)F)cc2)C(=NCc2ccccc2C(F)(F)F)NC1c1ccc(F)cc1 (configuration not stated)	13.9*	TbREL1 conf=14.1*
O=C(c1cc([N+](=O)[O-])cc([N+](=O)[O-])c1)N1CCN(Cc2ccc3c(c2)OCO3)CC1	-1.7
COC(=O)[C@]12C[C@H](CC(=O)NCc3ccc(OC)c(OC)c3)C(=O)N(Cc3ccc(Cl)cc3Cl)C1=C[C@H](C(C)C)O[C@@H]2C1CC1	-1.9
O=C(NCCc1ccc(Cl)cc1)c1ccc2c(c1)ncn2C1CCCCC1	-2.2
CCOC(=O)[C@]12CCCC=C1N(CCCOC)C(=O)[C@@H]2CC(=O)N1CCC(c2ccccc2)CC1	-3.3
C=CCN(C(=O)[C@@H](CCCC)[C@@H](O)c1ccc2ccccc2c1)c1ccccc1	4.7
COC(=O)C1=C(C)N(Cc2cccc(C(F)(F)F)c2)C(=NCc2ccc3c(c2)OCO3)NC1c1ccccc1C(F)(F)F (configuration not stated)	12.8*	TbREL1 conf=20.2*
O=C(O)COCc1nc2ccccc2s1	11.9*	TbREL1 conf=7.3
CCc1ccc2nc(N(CCCN(C)C)C(=O)c3ccc(S(=O)(=O)N4CCCC4)cc3)sc2c1	10.5
COc1ccc(-c2nnc(SCc3cccc(F)c3)n2-c2ccccc2)cc1	3.6
COc1cc2c(cc1OC)C(c1ccc(Cl)cc1)=NCC2	2.2
S=c1[nH]nc(-c2cc(-c3ccccc3)n[nH]2)n1N=Cc1cccc(Oc2ccccc2)c1	-4.4
Cc1cccc(OCC(O)Cn2c(=N)n(CCN3CCCCC3)c3ccccc32)c1 (configuration not stated)	11.9*	TbREL1 conf=7.5
CCOc1cccc2sc(N(CCCN(C)C)C(=O)c3ccc(S(=O)(=O)N4CCCCCC4)cc3)nc12	15.4*	TbREL1 conf=7.7
Cc1cnc(NC(=O)c2ccco2)s1	6.4
COc1ccc(C[C@@H]2CN3C(=NC[C@@H]3C)N2C[C@H](C)NC(=O)CCC2CCCCC2)cc1	6.1
CCOc1ccc2nc(NC(=O)c3cnccn3)sc2c1	2.0
CC1(C)CC(NC(=O)c2cccc(S(=O)(=O)N(Cc3ccccc3)c3ccccc3)c2)CC(C)(C)N1	13.4*	TbREL1 conf=6.3
COC(=O)c1ccc(NC(=O)COc2ccc(N(C)S(=O)(=O)c3ccc(C)cc3)cc2)cc1	0.0
CC1CC(C)CN(C(=O)C2CCN(c3cncnc3)CC2)C1 (configuration not stated)	-2.4
O=C(OC12CCCN(C1)/C(=C/c1cccnc1)C2)c1ccc(F)cc1 (configuration not stated)	-2.3
O=S1(=O)c2ccc(N3CC[C@@H](O)C3)cc2O[C@H]2CCN1C2	3.7
Cc1ccc(NC(=S)NNC(=O)c2cnccn2)cc1	-12.4
SMILES	TbREL1 inh	others
O=C(CN1CCN(S(=O)(=O)c2ccc(F)cc2)CC1)Nc1ccccc1C(=O)NC1CC1	-1.1
COC(=O)C1=C(C)N(Cc2ccccc2)C(=NCc2ccco2)N[C@H]1c1cccc(F)c1	5.2
COc1cc2c(cc1NC(=O)CSc1nnc(-c3ccccn3)n1-c1ccccc1)oc1ccccc12	8.1
O=C(CSc1nnc(Cn2c(=O)sc3ccccc32)n1-c1ccccc1)N1CCCC1	1.2
CCOC(=O)C1=C(C)N(C)C(=O)NC1c1cccc([N+](=O)[O-])c1 (configuration not stated)	-0.7
C[C@@H]1COc2cc(N3CCSCC3)ccc2S(=O)(=O)N1C	-2.0
CC(C)C[C@H](NC1(C(=O)NC2CCCCC2)CCN(C(=O)OC(C)(C)C)CC1)C(=O)NCCc1c[nH]c2ccccc12	0.6
CC1CCC(C(C)C)C(OC(=O)Cn2c(-c3ccc(Br)cc3)[n+](C)c3ccccc32)C1 (configuration not stated)	9.2
COc1cc2nc(N(CCCN(C)C)C(=O)c3ccc(S(=O)(=O)N4CCc5ccccc5C4)cc3)sc2cc1OC	-1.9
O=C(CN1CCOCC1)Nc1ccc2c(c1)OCCO2	11.7*	TbREL1 conf=5.3
O=C(CN1CCOCC1)Nc1ccc2c(c1)OC(F)(F)O2	3.7
CC(CNC(=O)[C@H]1O[C@@H](n2cnc3c(=O)[nH]c(N)nc32)[C@H](O)[C@@H]1O)c1ccccc1 (some centres not stated)	-0.5
COc1ccc(-c2cc(-c3nnc(SCC(=O)Nc4cccc(Cl)c4C)n3N)[nH]n2)cc1	1.2
c1ccc(-c2c(-c3ccccc3)n(Cc3ccco3)c3ncnc(NCCCn4ccnc4)c23)cc1	-1.9
O=C(C[n+]1ccc2ccccc2c1)c1ccccc1	1.1
O=C(Nc1nccs1)c1cnccn1	7.3
COC(=O)[C@]12C[C@H](CC(=O)NCc3ccc(C)o3)C(=O)N(CCc3ccc(OC)c(OC)c3)C1=C[C@H](C(C)(C)C)O[C@@H]2C	-4.1
C/C=C(/C)C(=O)Nc1cccc(C2=NOC3(C2)C[C@H](C(N)=O)N(C(=O)c2ccccc2)C3)c1 (some centres not stated)	-2.2
